Assay results reported in PubChem BioAssay (EPA / NIEHS).
Activity calls are given as the source filed them. Rule for the calls: active = hit-call score of the fitted dose curve at least 0.9, where 1 is the maximum; inactive = score below 0.9.

read-out: Transforming growth factor beta 1 (TGFb1), TGFB1 (gene 7040); experiment: BSK_KF3CT_TGFb1: BioMAP Diversity Plus: KF3CT Assay for Transforming growth factor beta 1 (TGFb1) Biomarker Activity (AID 2283072); conditions: primary human keratinocytes with fibroblasts; actives raise or lower the signal
Procedure: BSK_KF3CT is a cell-based, multiplexed-readout assay that uses keratinocytes and foreskin fibroblasts, a human skin primary cell co-culture, with measurements taken at 24 hours after chemical dosing in a 96-well plate.BSK_KF3CT_TGFb1 is an assay component measured in the BSK_KF3CT assay. It measures TGF-b1 antibody related to regulation of gene expression using ELISA technology.Data from the assay component BSK_KF3CT_TGFb1 was analyzed into 1 assay endpoint. This assay endpoint, BSK_KF3CT_TGFb1, was analyzed with bidirectional fitting relative to DMSO as the negative control and baseline of activity. Using a type of binding reporter, gain or loss-of-signal activity can be used to understand changes in the signaling as they relate to the gene TGFB1. Furthermore, this assay endpoint can be referred to as a primary readout, because this assay has produced multiple assay endpoints where this one serves a signaling function. To generalize the intended target to other relatable targets, this assay endpoint is annotated to the growth factor intended target family, where the subfamily is transforming growth factor beta.
The levels of cell surface (or secreted, indicated by the prefix "s") biomarker endpoints were measured by ELISA. Overt cytotoxicity to cells in confluent adherent cultures (all systems other than the BT system) was assessed by measuring total protein levels using sulforhodamine B (SRB) staining in parallel cultures at the time of biomarker measurements, indicated as SRB endpoints. For proliferation assays for adherent cell types, individual cell types are cultured at sub-confluence and relative cell numbers quantified by SRB staining at time points optimized for each system (48 h: 3C and CASM3C systems; 72 h: BT and HDF3CGF systems; 96 h: SAg system). SRB was performed by staining cells with 0.1% SRB after fixation with 10% TCA and reading wells at 560 nm.Viability and proliferation of PBMC (T cells) was quantified by Alamar Blue reduction for the SAg and BT systems. For PBMC viability (referred to as PBMC Cytotoxicity within the assay endpoint names), cells were plated (75,000/well in a 96-well plate) and then chemical samples added for 1 h before addition of activators, SEB and TSST-1 (20 ng/mL final concentration each). Cells were incubated for 90 h. Then, Alamar Blue (20 uL/well) (Invitrogen, Cat DAL1100) was added for 6 h, and the plates were read with a fluorescence microplate reader at 546/580 nm (excitation/emission). For PBMC proliferation, cells were plated and activated as above but incubated for only 16 h prior to addition of Alamar Blue. Plates were read after 6 h.

Row | SMILES | outcome | AC50
1 | C=C(C)C(=O)OCCOCCOCCOCCOC(=O)C(=C)C | inactive | 
2 | CCN(CC)C(=O)N(CC)CC | inactive | 
3 | Cc1cc(CCC(=O)OCCOCCOCCOC(=O)CCc2cc(C)c(O)c(C(C)(C)C)c2)cc(C(C)(C)C)c1O | inactive | 
4 | c1ccc(Oc2ccccc2)cc1 |  | 20 µM (active)
5 | CS(=O)(=O)OCCCCOS(C)(=O)=O | inactive | 
6 | C=C(C)C(=O)OCC(CC)(COC(=O)C(=C)C)COC(=O)C(=C)C | inactive | 
7 | CN(c1nccc(=O)[nH]1)C1CCN(c2nc3ccccc3n2Cc2ccc(F)cc2)CC1 | inactive | 
8 | COc1ccc(CCN2CCC(Nc3nc4ccccc4n3Cc3ccc(F)cc3)CC2)cc1 | inactive | 
9 | IC(I)I | inactive | 
10 | CC1(C)C2=CCCC(C)(C)[C@]23CC[C@H]1C3 |  | 7.31 µM (active)
11 | CCCCCCCCCCCCCCCC(=O)OC/C=C(C)/C=C/C=C(C)/C=C/C1=C(C)CCCC1(C)C |  | 0.0644 µM (active)
12 | CCCCN(CCCC)C(=O)N(CCCC)CCCC |  | 5.42 µM (active)
13 | CSCCC=O | inactive | 
14 | CC(C)(N=C=O)c1cccc(C(C)(C)N=C=O)c1 | inactive | 
15 | c1ccc(CCc2ccccc2)cc1 |  | 12.8 µM (active)
16 | CCCCCC(C=O)=Cc1ccccc1 | inactive | 
17 | C1=CC2C3C=CC(C3)C2C1 (stereo not drawn) | inactive | 
18 | c1ccc2cc(Nc3ccc(Nc4ccc5ccccc5c4)cc3)ccc2c1 | inactive | 
19 | C[C@@H]1CCN(C(=O)[C@H](CCCN=C(N)N)NS(=O)(=O)c2cccc3c2NC[C@H](C)C3)[C@@H](C(=O)O)C1 | inactive | 

Row | SMILES | outcome | AC50
20 | CC(C=O)Cc1ccc(C(C)(C)C)cc1 (stereo not drawn) | inactive | 
21 | CC(C)(C)CC(C)(C)c1ccc(OCCOCC[N+](C)(C)Cc2ccccc2)cc1 |  | 3.38 µM (active)
22 | CS(=O)(=O)c1ccc(C2=C(c3ccccc3)C(=O)OC2)cc1 | inactive | 
23 | Clc1cc(Cl)c(-c2c(Cl)c(Cl)cc(Cl)c2Cl)cc1Cl |  | 4.16 µM (active)
24 | CC(=O)C1(C)CC2=C(CCCC2(C)C)CC1C (stereo not drawn) | inactive | 
25 | CN(C)C(=O)Nc1ccc(Oc2ccc(Cl)cc2)cc1 | inactive | 
26 | CC(=O)c1c(C)c([N+](=O)[O-])c(C(C)(C)C)c([N+](=O)[O-])c1C | inactive | 
27 | COc1ccc(OC)c(N=Nc2c(O)ccc3ccccc23)c1 |  | 3.97 µM (active)
28 | CC=Cc1ccc(OCC)c(O)c1 | inactive | 
29 | COc1cc(Cl)c(OC)cc1N | inactive | 
30 | CN(C)C(=S)SC(=S)N(C)C | inactive | 
31 | O=C1OC2(c3ccccc31)c1ccc(O)c(Br)c1Oc1c2ccc(O)c1Br |  | 4.66 µM (active)
32 | C=C(C)C(=O)OCCOCCOCCOC(=O)C(=C)C | inactive | 
33 | C=C(C)[C@H]1CC=C(C)C(=O)C1 | inactive | 
34 | CCC(C)c1cc([N+](=O)[O-])cc([N+](=O)[O-])c1OC(=O)OC(C)C (stereo not drawn) |  | 20 µM (active)
35 | Oc1c(Cl)cc(Cl)c(Cl)c1Cc1c(O)c(Cl)cc(Cl)c1Cl |  | 2.81 µM (active)
36 | CCCCOC(=O)CCCCCCCC(=O)OCCCC | inactive | 
37 | O=C1c2ccccc2C(=O)c2c(O)ccc(O)c21 | inactive | 
38 | O=C1OC[C@H](Cc2cccc(O)c2)[C@H]1Cc1cccc(O)c1 | inactive | 
